# PREPL inhibitor = inhibits the human prolyl oligopeptidase-like enzyme; inhibition, % at 5.96 µM; 320,000 tested, 0.68% active; Q4J6C6; recombinant PREPL, fluorescence polarization activity-based probe; in the data active = inhibition above about 43%
# MEKK3 PB1 HTS = raises or lowers MEK5 binding to the human MEKK3 PB1 domain. Q99759. 290,000 tested, 1.4% active. binding response (% of control), % at 10 µM. bead-based flow cytometry, Alexa488-MEK5 binding to MEKK3; actives lie on both sides; 0 = blocked by unlabeled MEK5, 100 = vehicle. AID 1529;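 active = binding response more than 3 SD above or below the average of its plate-row segment, actives on both sides; inconclusive = wells at one plate position flagged as instrument error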;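 also: Alexa488 bead fluorescence after subtracting the streptavidin-only scavenger bead signal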
# Target sequence (Q99759 whole entry, looked up, the tested form may be a part): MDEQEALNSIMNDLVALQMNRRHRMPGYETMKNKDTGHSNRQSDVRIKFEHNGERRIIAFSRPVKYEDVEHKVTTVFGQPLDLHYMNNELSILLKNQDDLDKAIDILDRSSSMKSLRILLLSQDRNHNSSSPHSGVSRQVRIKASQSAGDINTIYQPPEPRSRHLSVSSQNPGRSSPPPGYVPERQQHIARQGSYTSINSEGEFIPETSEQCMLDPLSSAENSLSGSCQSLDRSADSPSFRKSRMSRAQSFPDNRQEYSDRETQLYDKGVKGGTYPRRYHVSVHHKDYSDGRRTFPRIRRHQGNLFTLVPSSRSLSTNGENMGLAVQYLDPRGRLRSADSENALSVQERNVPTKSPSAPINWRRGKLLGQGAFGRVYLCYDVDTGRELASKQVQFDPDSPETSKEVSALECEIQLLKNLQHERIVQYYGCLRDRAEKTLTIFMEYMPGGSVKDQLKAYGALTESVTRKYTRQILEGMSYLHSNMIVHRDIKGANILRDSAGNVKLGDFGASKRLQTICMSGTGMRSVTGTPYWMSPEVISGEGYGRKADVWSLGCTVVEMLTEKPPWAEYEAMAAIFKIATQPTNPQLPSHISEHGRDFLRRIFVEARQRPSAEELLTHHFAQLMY
# MEKK2mut PB1 HTS = signal of MEK5 binding to mutant human MEKK2 PB1 domain; AID 1530; 290,000 tested, 0.35% active; percent response, % at 10 µM; bead flow cytometry, Alexa488-MEK5 binding to MEKK2 mutant; in the data active = percent response above about 24%, passing the limit was not always enough
# UBC13 polyUb = human UBC13 polyubiquitination inhibition; UBC13 polyubiquitin chain formation, TR-FRET; AID 485273; inhibition, % at 20 µM; P61088; 330,000 tested, 0.47% active; in the data active = inhibition above about 45%, passing the limit was not always enough; inconclusive = no clear call, values can overlap the other calls
# ATG4B inh = blocks human ATG4B protease cleavage of LC3 substrate. ATG4B cleavage of LC3-PLA2, NBD-HPC fluorescence, 1 h. inhibition, % at 8.33 µM. 340,000 tested, 0.51% active; in the data active = inhibition above about 40%
# MEKK2 WT-MEK5 = raises or lowers MEK5 binding to wildtype human MEKK2 PB1 domain | 290,000 tested, 1.1% active | Q9Y2U5 | binding response (% of control), % at 10 µM | bead flow cytometry, Alexa488-MEK5 binding to MEKK2 WT; actives lie on both sides; in the data active = binding response below about 67% or above about 130%; inconclusive = no clear call, values can overlap the other calls; inactive = in between
# ATG4B confirm = confirmation of human ATG4B inhibitors. shares compounds with ATG4B inh. ATG4B protease fluorescent substrate cleavage assay. inhibition, % at 8.33 µM. 320 tested, 92% active; in the data active = inhibition above about 39%
# PLA2 counter = PLA2 (human) inhibition in ATG4B counter-screen | shares compounds with ATG4B inh | purified PLA2, NBD-C6-HPC fluorescence, 45 min | inhibition, % at 8.33 µM | 1,600 tested, 66% active; in the data active = inhibition above about 50%
# Hits are given with their value; n = inactive; u = inconclusive; x = not tested or not shown. Rows were chosen to be rich in hits. Some 3.1% of all compounds tested hit in one or more screens of this group.
SMILES,PREPL inhibitor,MEKK3 PB1 HTS,MEKK2mut PB1 HTS,UBC13 polyUb,ATG4B inh,MEKK2 WT-MEK5,PLA2 counter,others
CC(=O)Nc1ccc(OCC(O)Cn2cncn2)cc1 (stereo not given),n,n,n,n,n,n,x,
CC12CC3CC1C(C(=O)O2)C3C(=O)O (stereo not given),x,x,x,x,n,x,x,
Cc1ccccc1N1C(=O)CN(Cc2sccc2C)C1=S,n,n,n,n,65,n,79,
N#C/C(=C\c1ccccc1[N+](=O)[O-])c1nc(C2CC2)cs1,n,n,n,n,48,n,63,
CCOC(=O)c1c(C)[nH]c(C(=O)OCc2csc(CC(=O)Nc3ccccc3C)n2)c1C,n,x,x,n,n,x,x,
CCn1cc(C(=O)OCC(=O)c2cc(C)n(-c3ccc(OC(F)F)cc3)c2C)c(=O)c2ccc(C)nc21,n,n,n,n,72.0,n,74.2,
COc1cc2c(cc1OC)C(c1cc(Br)ccc1F)N(C(=O)CCl)CC2 (stereo not given),n,n,n,n,n,n,x,
Cc1nc(SCC(=O)NCc2ccc3c(c2)OCO3)nc(C)c1C,n,x,x,n,n,x,x,
CCN1/C(=C/c2ccc3cc(C)ccc3[n+]2CC)Sc2ccc3sccc3c21,n,x,x,u,n,x,x,
CCn1ccnc1CN(C)Cc1nc(Cc2cccc(C(F)(F)F)c2)no1,n,n,n,n,n,n,x,
CC(C)Oc1ccc(C(CC(=O)NCc2ccco2)c2ccccc2)cc1 (stereo not given),n,n,n,n,44,n,n,ATG4B confirm=65
O=C(Nc1ccc(OC(=O)c2ccco2)cc1)c1ccco1,n,n,n,n,n,n,x,
CCn1c(O)c(/C=C2\C=Nc3ccccc32)sc1=Nc1ccccc1,n,n,n,n,43,n,n,
O=C(COC(=O)c1cccc(S(=O)(=O)NCc2ccccc2)c1)c1ccccc1,n,n,n,n,47,n,55,
CCOc1ccc(C(C)=O)cc1COC(=O)CCc1cc(OC)c(OC)c(OC)c1,n,n,n,n,n,n,x,
Cc1nnc(SCC(=O)NC2CCCCCC2)n1C(C)C,n,n,n,n,n,n,x,
Cc1onc(-c2ccccc2)c1C(=O)OCC(=O)N1CCN(c2ccccc2)CC1,n,x,x,n,n,x,x,
COC(=O)c1ccc(/C=C/C(=O)OCC(=O)Nc2cc(C)on2)cc1,n,x,x,n,n,x,x,
Cc1cc(C)n(-c2nnc(Cl)c3ccccc23)n1,n,n,n,n,n,n,x,
O=C(/C=C/c1ccccc1)NC(NC(=S)Nc1cc(Cl)ccc1Cl)C(Cl)(Cl)Cl (stereo not given),n,n,n,n,42,n,n,
COc1ccc(C(=O)N2CCCC(Nc3ccc(C(C)C)cc3)C2)c(OC)n1 (stereo not given),n,n,n,n,76,n,78,
O=C(CC(Nc1cccc(Cl)c1Cl)C(=O)O)c1ccccc1 (stereo not given),n,n,n,n,n,n,x,
COc1ccc(Br)cc1CNC(=O)CN1C(=O)C(c2ccccc2)Oc2cccnc21 (stereo not given),n,n,n,n,59,n,67,
CC(Sc1nnc(C2CC2)n1C1CC1)C(=O)N(C)C1(C#N)CCCCC1 (stereo not given),n,x,x,n,n,x,x,
COc1ccc(CN2CC(=O)N(c3cccc(Cl)c3)C2=S)cc1OC,n,n,n,n,n,n,x,
SMILES,PREPL inhibitor,MEKK3 PB1 HTS,MEKK2mut PB1 HTS,UBC13 polyUb,ATG4B inh,MEKK2 WT-MEK5,PLA2 counter,others
CC(C)CN1C(=O)C(=O)N(CC(=O)N2CCN(c3ccccc3)CC2)C1=O,n,x,x,n,n,x,x,
Nc1nc(SCc2ccccc2[N+](=O)[O-])c2ncn(Cc3ccccc3)c2n1,x,x,x,x,50.2,x,57.8,
Cc1cc(C)c(C#N)c(SCC(=O)N(CCC#N)c2ccc3c(c2)OCCO3)n1,x,x,x,n,n,x,x,
Cc1cc(N/N=C/c2ccc(F)cc2)nc(NCc2ccccc2)n1,n,n,n,n,71,n,64,
CN1CCN(c2ccc(Cl)cc2NC(=O)c2cc(=O)[nH]c3ccccc23)CC1,n,x,x,n,n,x,x,
CCc1noc(C)c1C(=O)Nc1ccc(F)c(F)c1F,n,x,x,n,n,x,x,
Clc1ccc(CSc2nnc(-c3ccccn3)n2Cc2ccco2)c(Cl)c1,n,n,n,n,41,n,55,
Cc1cc(C)c2c(n1)SCC(=O)N2CC(=O)Nc1ccc(F)cc1,n,n,n,n,n,n,x,
COC(=O)c1ccc(C(=O)N2CCCC(Nc3ccc(C(C)C)cc3)C2)nc1 (stereo not given),n,n,n,n,42,n,n,ATG4B confirm=78
O=C(C1CCCN(S(=O)(=O)c2ccc(F)cc2)C1)N1CCCCC1 (stereo not given),n,n,n,n,n,n,x,
CCNC(=O)NC(=O)C(C)OC(=O)CCCSc1nc2ccccc2s1 (stereo not given),n,n,n,n,n,n,x,
O=C(Nc1ccc(Cl)cc1)NC1CCCc2ccccc21 (stereo not given),n,n,n,n,68.0,n,66.2,
COc1ccccc1C1C2=C(N=c3s/c(=C/c4cccc(OCC(=O)O)c4)c(=O)n31)c1ccccc1CC2 (stereo not given),n,n,n,x,49.8,n,56.3,
Cc1ccc(-c2csc(NC(=O)c3cccc(C)c3)c2C(=O)O)cc1,n,x,x,n,45,x,52,
Cc1ccc2cc3cc(C(=O)N4CC(C)CC(C)C4)oc3nc2c1 (stereo not given),n,n,n,n,45,n,57,
COc1ccc(CNc2nc3ccccc3n2CCN2CCCCC2)cc1,n,n,n,n,n,n,x,
Cc1c(C(=O)N2CCc3ccccc3C2)sc2nc(-c3ccccc3)cn12,n,n,n,n,45,n,53,
N#C/C(=N\Nc1cccc([N+](=O)[O-])c1)C(=O)c1ccc(Br)cc1,n,n,n,n,57,n,80,
C[C@H](CO)N1C[C@H](C)[C@@H](CN(C)C(=O)Nc2ccc(C(F)(F)F)cc2)Oc2c(NS(=O)(=O)c3cn(C)cn3)cccc2C1=O,n,x,x,n,n,x,x,
Cc1ccccc1NC(=S)c1ccc2ccccc2n1,n,n,n,n,n,n,x,
CCC(=O)Nc1nc(C)c(-c2csc(Nc3ccc(S(=O)(=O)Nc4cc(C)on4)cc3)n2)s1,x,n,n,x,x,n,x,
O=C(/C=C1\NC2(CCCC2)Cc2ccccc21)C(=O)N/N=C/c1ccc(O)c(O)c1,n,n,n,n,61,n,68,
Cc1cc(OCC(O)CN(C)C(=O)C(C)Oc2ccccc2)ccc1Cl (stereo not given),n,n,n,n,n,n,x,

# Screening data from PubChem BioAssay.
